NS1 function inh: inhibitors of influenza NS1 protein function. AID 2326. actives 0.4% (n = 270,000). Potency, µM (titrated, usually from 46.1 µM), inactives show top-dose activity, positive = more growth; calls by dose curve; note: potency is the fitted concentration of half-maximal effect; actives are rising curves; nearly all actives have a fitted effect of over 50% in size
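Growth recovery, yeast-based: influenza A NS1 expressed in S. cerevisiae causes slow growth, and suppressors are detected by OD600. The parent strain without NS1 is used as positive control.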
Pf growth 48h: inhibits P. falciparum growth in the first generation, 48 h; P. falciparum luciferase growth in erythrocytes, 48 h; Potency, µM (highest dose often 28.7 µM), for the others: top-dose activity change, negative = inhibition, usual class: inhibitors; actives 5.9% (n = 310,000); AID 504832; note: potency is the fitted concentration of half-maximal effect; % is set by controls: 0 for no effect and ±100 for the full control effect
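Read-out is firefly luciferase luminescence from an integrated reporter in P. falciparum, so falling signal marks reduced parasite growth. Infected erythrocytes were at 2% hematocrit and 0.1% parasitemia (final) in Albumax-supplemented RPMI 1640.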
CHX counter: affects cycloheximide protein synthesis inhibition readout, counter-screen | max response, % | cell reporter, cycloheximide protein synthesis inhibition counterscreen | actives 12% (n = 300,000) | AID 2314; in the data active = max response mostly above about 13%, no sharp cut-off; inactive = mostly below about 14%; note: read at 38.3 µM for the half of the compounds with a filed dose; 0% is about no effect
FBPA Giardia inh: inhibitors of Giardia lamblia fructose-1,6-bisphosphate aldolase. purified Giardia FBPA. Potency, µM (series often up to 59.6 µM), inactives show at the highest dose activity, negative = inhibition, most hits filed as inhibitors. actives 0.71% (n = 290,000). A8B2U2. AID 2451; note: potency is the fitted concentration of half-maximal effect; % is set by controls: 0 for no effect and ±100 for the full control effect; nearly all actives have a fitted effect of over 55% in size
Target sequence (A8B2U2 whole entry, looked up): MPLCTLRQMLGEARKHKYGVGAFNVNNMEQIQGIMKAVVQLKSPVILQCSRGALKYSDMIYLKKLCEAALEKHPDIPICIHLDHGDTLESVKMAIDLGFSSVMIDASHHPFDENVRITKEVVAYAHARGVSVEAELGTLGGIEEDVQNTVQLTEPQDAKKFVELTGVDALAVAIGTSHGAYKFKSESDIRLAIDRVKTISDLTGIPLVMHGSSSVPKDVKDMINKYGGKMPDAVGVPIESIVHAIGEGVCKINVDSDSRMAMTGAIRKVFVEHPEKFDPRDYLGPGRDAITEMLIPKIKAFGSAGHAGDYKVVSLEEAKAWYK
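Giardia FBPA (40 nM reagent) was preincubated 10 min at RT with compound (up to 57.5 uM final), then substrate plus GAPDH/TPI/NAD/arsenate coupling system with diaphorase/resazurin was added; resorufin fluorescence (525/598 nm) was read after 20 min.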
Shiga inhibitor: blocks Shiga toxin action in Vero cells | Vero cells, Shiga toxin protein synthesis inhibition reporter | inhibition, % at 38.7 µM | actives 9.2% (n = 290,000); in the data active = inhibition mostly above about 28%, no sharp cut-off; inactive = mostly below about 43%; note: 0% is about no effect
Pf growth 96h: inhibits malaria parasite growth, 96 h; P. falciparum luciferase reporter growth, 96 h; Potency, µM (doses to about 28.7 µM), for the others: top-dose activity change, negative = inhibition, most hits filed as inhibitors; actives 6.9% (n = 320,000); AID 504834; note: potency is the fitted concentration of half-maximal effect; % is set by controls: 0 for no effect and ±100 for the full control effect
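Readout is luminescence from an integrated firefly luciferase in P. falciparum. Red cells, 2% hematocrit and 0.05% parasitemia final, were cultured with compound through two parasite generations (96 hours) at 37 C, 5% CO2.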
Numbers without * were called inactive; i = inactive; ? = inconclusive; . = no result given. An excerpt weighted towards active compounds, which were near 21% of everything screened. Unless noted, calls come from the whole dose curve; as a rule, active = well fitted curve in the direction sought with a large enough effect; inconclusive = small, poorly fitted or top-dose-only effect, or another doubt; inactive = no such curve, though single readings can be large; an effect the other way counts as inactive or inconclusive.

SMILES	NS1 function inh	Pf growth 48h	CHX counter	FBPA Giardia inh	Shiga inhibitor	Pf growth 96h
O=C(O)CCn1ncc2ccccc2c1=O	5.3%	17.8%	-2.9	1.5%	8.8	-13.9%
O=C(CNC(=S)N(Cc1ccccc1)Cc1ccccc1F)NCc1ccccc1	.	499.0%	-6.3	-6.5%	-5.9	?
COc1ccc(NC(=O)CSc2nc3ccccc3nc2N2CCCC2)c(OC)c1	8.0%	?	1.0	-1.8%	-3.3	-4.2%
C=C(C)CC(Nc1ccc(OC)cc1)c1ccco1 (stereo unspecified)	5.9%	-5.4%	5.7	-6.9%	41.2	41.4%
Nc1ccccc1-c1ccccc1N	12.4%	0.0%	9.3	-9.3%	3.7	0.0%
Oc1ccccc1Nc1nc(NCc2ccccc2)c2ccccc2n1	-9.9%	0.329µM*	8.9	-22.1%	24.9	59.6%
Cc1csc(NC(=O)c2ccccc2[N+](=O)[O-])n1	-0.3%	.	-5.3	-0.1%	-17.5	73.8%
O=C(CSCC(=O)N1CCOCC1)Nc1nc(-c2ccc3c(c2)OCO3)cs1	-0.5%	.	33.2*	0.1%	34.6	-24.4%
CC1=Nc2ccccc2/C1=C/c1sc(=O)n(CC(=O)N2CCCC2)c1O	-1.7%	8.6%	-2.1	-3.6%	-13.0	-53.4%
CCOC(=O)C1=C(C)N=C2SC(C)C(=O)N2C1/C=C/c1ccccc1OC (stereo unspecified)	7.3%	11.7µM*	-1.3	-18.1%	34.4	.
O=C(O)C1CCN(Cc2ccccn2)CC1	6.1%	-7.1%	-2.3	-18.8%	-1.8	15.3%
Cc1ccc2c(c1)C(N1CCCC1=O)CC(c1ccco1)N2 (stereo unspecified)	-71.6%	147.7%	53.3*	?	91.8*	?
N#C/C(=C\c1ccc2c(c1)OCO2)C(=O)NCc1ccco1	.	8.8%	0.6	10.1%	-13.1	24.2%
Cc1cc2[nH]c(=O)c(=O)[nH]c2cc1S(=O)(=O)N1CCC(C)CC1	-5.6%	20.0%	-2.5	-26.8%	-5.5	3.2%
Cc1ccc(C(=O)Nc2cccc(C(=O)O)c2)cc1	-0.3%	.	41.8*	-6.0%	71.0*	2.2%
CCC(=O)Nc1ccc(-c2ccc(N3CCC(C)CC3)nn2)cc1	-15.2%	37.1%	28.7*	-7.7%	76.4*	?
O=C(CCC(=O)N(CC(=O)NC1CCCC1)Cc1ccc(F)cc1)Nc1nccs1	-5.9%	-10.5%	-6.5	4.3%	-8.1	2.9%
O=C(Cc1cccc(F)c1)Nc1ccc2c(c1)CCC2	-21.5%	35.2%	17.7*	15.3%	76.0*	103.5%
CCOC(=O)[C@H]1[C@H]2COc3ccc(OC)cc3[C@@H]2N2C(=O)CN(CCc3c[nH]c4ccccc34)C(=O)[C@@]12C	.	13.1µM*	.	.	.	?
N#CCC(=O)Nc1ccc(C(=O)OCc2ccccc2Oc2ccccc2)cc1	0.0%	10.4µM*	-5.4	-1.4%	-6.3	?
CC(=O)Nc1sc2c(c1C(c1ccc(F)cc1)N1CCOCC1)CCCC2 (stereo unspecified)	-10.9%	.	-1.1	-0.6%	11.0	1.17µM*
COc1cccc2c(=O)n(CC(=O)N3CCC(C)CC3)ccc12	-10.1%	4.0%	1.1	0.5%	7.4	0.4%
CC(=O)N1c2ccc(S(=O)(=O)N(C)CC(=O)Nc3ccccc3C)cc2CC1C (stereo unspecified)	0.0%	?	-4.2	.	23.4	?
CC(=O)Nc1ccccc1NC(=O)C/C(C)=N/NC(=O)C(=O)N1CCCCC1	-2.6%	-9.6%	6.8	-23.3%	-6.9	?
NS(=O)(=O)c1ccc(N=Nc2ncccc2O)cc1	8.3%	.	.	.	.	.
SMILES	NS1 function inh	Pf growth 48h	CHX counter	FBPA Giardia inh	Shiga inhibitor	Pf growth 96h
CC(C)(C)c1nc2c(Br)cc(Br)cc2c(=O)o1	5.9%	11.9%	-1.3	-11.8%	-13.8	0.37µM*
Cc1ccc(NS(=O)(=O)c2cccc(C(=O)NCC3CCCO3)c2)cc1 (stereo unspecified)	.	?	.	.	.	-4.8%
O=C(CSc1ccc(F)cc1)NC12CC3CC(CC(C3)C1)C2	-11.1%	-18.4%	37.4*	3.0%	39.2	?
CC(C(=O)NCc1ccccc1Cl)n1cc([N+](=O)[O-])cn1 (stereo unspecified)	-6.8%	13.1%	-0.2	4.5%	4.1	224.1%
Cc1cc(C)cc(N2Cc3ccccc3C2)c1	6.3%	.	-4.1	-15.3%	-1.8	4.15µM*
CCS(=O)(=O)N1N=C(c2cccc(NS(C)(=O)=O)c2)CC1c1cccs1 (stereo unspecified)	-1.7%	-4.4%	-2.7	.	-3.3	?
CC1CC(OP(O)(=S)c2ccc(N(C)C)cc2NC(=O)c2cccs2)CC(C)(C)C1 (stereo unspecified)	4.3%	-22.1%	31.5*	-17.1%	31.9	-7.8%
COc1ccc(C(CNC(=O)C(C)c2ccc3cc(OC)ccc3c2)N(C)C)cc1 (stereo unspecified)	-3.2%	?	4.1	14.8%	17.8	?

Screening data: PubChem, National Center for Advancing Translational Sciences (NCATS)
